In PubChem BioAssay (NCATS):
Inconclusive results are not listed. Unmarked numbers belong to inactive results. Activity calls are given as the source filed them. The call rests on the fitted dose curve; in most records, active means well fitted cell-killing curve with a large enough effect; inconclusive means small, poorly fitted or top-dose-only effect, or effect the other way; inactive means no such curve, though single readings can be large or run the other way.

Legend:
[1] = Viability qHTS for spleen associated tyrosine kinase inhibitor (SYKi) naive MV4-11 cells (AID 1963823); further: nearly all actives have a fitted effect of over 40% in size
Method in brief: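 SYKi-naive MV4-11 AML cells, 500 per well, were exposed to library compounds for 72 hr at 37 C, 5% CO2. Viability was then read by CellTiter-Glo luminescence after 10 min at room temperature.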

[2] = Viability qHTS for spleen associated tyrosine kinase inhibitor (SYKi) drug resistant MV4-11 cells (AID 1963824); further: nearly all actives have a fitted effect of over 35% in size
Method in brief: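 CellTiter-Glo luminescence, read 10 min after reagent addition, reports viability after a 72 hr compound exposure. Cells are an MV4-11 line made resistant to SYK inhibition, seeded at 500 per well onto compound-containing plates.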
Potency means the concentration at half of the fitted maximal effect.

Row | Compound | Potency [1] | Potency [2] | viability (% of control) [1] | viability, % of control [2]
1 | CC(CCC1C(C(=O)O)=CC(=O)CC1(C)C)O[C@@H]1O[C@H](CO)[C@@H](O)[C@H](O)[C@H]1O (stereo partly specified) | inactive | inactive |  | 
2 | C[C@H](Oc1cc(-n2cnc3ccc(CN4CCN(C)CC4)cc32)sc1C(N)=O)c1ccccc1C(F)(F)F | 1.03 µM (active) | 0.58 µM (active) |  | 
3 | COc1ccc(/C=C/C(=O)O[C@@H]2[C@@H](O[C@@H]3O[C@H](CO)[C@@H](O)[C@H](O)[C@H]3O)[C@@H](O)[C@H](O[C@H]3C4C=CO[C@@H](O[C@@H]5O[C@H](CO)[C@@H](O)[C@H](O)[C@H]5O)C4[C@@]4(CO)O[C@@H]34)O[C@H]2C)cc1 (stereo partly specified) |  |  | 75.2% [at 9.25 µM] | 104% [at 9.25 µM]
